In the library only some 6.1% were active in any assay of this set; here they are far more common.
Luciferase inh: blocks Photinus pyralis firefly luciferase activity; P08659; purified firefly luciferase, luminescence, 8 min; Potency, µM (top dose mostly 57.1 µM), hits mostly inhibitors; hit rate 2.2% among 72,000; AID 411; further: nearly all actives have a fitted effect of over 40% in size
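Here, luciferase activity is measured as luminescence following an 8 min room-temperature reaction at 10 uM ATP, pH 7.2. Every library sample is titrated.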
PK Bst: alters activity of Bacillus stearothermophilus pyruvate kinase. purified pyruvate kinase, luminescence ATP production; ribose 5-phosphate activator present at AC10. AID 361. hit rate 1.2% among 51,000. Potency, µM; in the data active means potency below about 11 µM; inconclusive means mostly about 12 µM to 25 µM;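 the screen sought inhibitors and activators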
GBA mod: modulators of human glucocerebrosidase. hit rate 1.1% among 48,000. Potency, µM. purified enzyme, resorufin glucoside fluorescence (screen aimed at inhibitors), 20 min. AID 360. P04062; in the data active means potency below about 15 µM; inconclusive means mostly about 16 µM to 33 µM;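 further: the screen sought inhibitors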
Target sequence (P04062 whole entry, looked up): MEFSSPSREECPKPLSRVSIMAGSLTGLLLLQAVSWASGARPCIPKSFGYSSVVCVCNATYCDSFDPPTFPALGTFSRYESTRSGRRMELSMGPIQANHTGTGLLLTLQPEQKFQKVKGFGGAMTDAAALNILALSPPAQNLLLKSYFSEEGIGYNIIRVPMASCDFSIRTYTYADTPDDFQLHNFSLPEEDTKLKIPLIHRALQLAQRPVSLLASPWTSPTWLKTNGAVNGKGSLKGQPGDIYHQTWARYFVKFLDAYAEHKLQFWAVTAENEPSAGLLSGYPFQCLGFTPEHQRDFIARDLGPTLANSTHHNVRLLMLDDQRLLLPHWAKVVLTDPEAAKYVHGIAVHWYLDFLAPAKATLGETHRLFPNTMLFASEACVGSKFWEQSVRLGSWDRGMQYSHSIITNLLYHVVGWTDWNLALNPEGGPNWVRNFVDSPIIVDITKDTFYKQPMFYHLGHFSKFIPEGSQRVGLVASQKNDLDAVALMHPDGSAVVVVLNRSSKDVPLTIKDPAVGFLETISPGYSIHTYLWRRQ
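Normal human glucocerebrosidase (0.2 nM final) was assayed with resorufin β-D-glucopyranoside (30 uM final) in 50mM citric acid/KH2PO4, 10mM sodium taurocholate, 0.01% tween-20, pH 5.9. Compounds were titrated; fluorescence (Ex 548, Em 600) read after 20 min at RT.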
HEK293 cAMP ctrl: parental HEK293 cAMP activation (counter-screen). parental HEK293 CNG cAMP sensor, membrane potential fluorescence. Potency, µM (top dose mostly 57.1 µM), actives largely listed as activators. hit rate 2.5% among 73,000; further: nearly all actives have a fitted effect of over 55% in size
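Parental HEK 293 cells stably expressing a cAMP-gated CNG channel were loaded with membrane potential dye containing 100 uM RO 20-1724 for 60 min. Compound added for 30 min; depolarization read as fluorescence intensity at 590 nm.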
TSHR ag: agonists of human thyroid stimulating hormone receptor | P16473 | HEK293-CNG-TSHR cells (CNG channel as cAMP sensor), membrane potential dye, cAMP | Potency, µM (top dose mostly 57.1 µM), actives largely listed as activators | hit rate 0.48% among 73,000; active means well fitted activation curve with a large enough effect in the main read-out, with a control signal flat, not every such curve was filed as active; inconclusive means small, poorly fitted or top-dose-only effect, or a change in a side signal; inactive means no such curve, though single readings can be large or run the other way; reference of the percent scale not stated here;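 further: the control signal comes from parental cells without the receptor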
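cAMP rise detected as CNG-channel membrane depolarization by fluorescent dye (emission 590 nm), 30 min after compound, following 60 min dye loading containing 100 uM RO 20-1724 at room temperature. Cells: TSHR/CNG HEK 293, with parental CNG HEK 293 as control.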
ERK AVP block: blocks ERK signaling stimulated by vasopressin; HEK293-V1b, vasopressin-stimulated pERK AlphaScreen; Potency, µM (series often up to 57.5 µM), hits mostly inhibitors; hit rate 0.99% among 72,000; further: nearly all actives have a fitted effect of over 55% in size
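HEK293 cells stably expressing V1b receptor, seeded overnight in 1% FBS, were treated with compounds for 30 min at 37C, then stimulated 5 min with 25 nM vasopressin; phospho-ERK read by AlphaScreen SureFire after lysis.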
Hits are given with their value; – = inactive; ? = inconclusive; · = no result shown; [ ] = another dose, or the depositor's remark. Unless noted, the call rests on the fitted dose curve; in most records, active means well fitted curve in the direction sought with a large enough effect; inconclusive means small, poorly fitted or top-dose-only effect, or another doubt; inactive means no such curve, though single readings can be large; an effect the other way counts as inactive or inconclusive.

SMILES	Luciferase inh	PK Bst	GBA mod	HEK293 cAMP ctrl	TSHR ag	ERK AVP block
CN1C(=O)Cn2c1nc1ccccc12	–	–	–	20µM	?	–
O=C(NCCCn1ccnc1)c1cccnc1	–	–	·	·	·	·
COCCOC(=O)c1[nH]c2c(c1C)C(=O)C(C(=O)OC)C(C)C2 (stereo not given)	10µM	·	·	–	–	–
Cc1cc(C(=O)CSCCCn2c(=O)[nH]c3ccccc32)c(C)n1C	–	–	–	–	–	–
c1cc(CSc2ncnc3nc[nH]c23)ccn1	–[11.4 µM]	·	·	–[11.4 µM]	–[11.4 µM]	–[11.5 µM]
COc1ccc(-c2[nH]ncc2-c2ccc3c(c2)OCCO3)c(O)c1	–	–	–	–	–	–
N=c1c(C(=O)NCc2ccccc2)cc2c(=O)n3ccccc3nc2n1Cc1ccco1	–	·	·	·	·	·
NCCC[C@@H](CC(=O)N[C@@H]1CCNC[C@H]1C(=O)N[C@H](CC(=O)N[C@@H](CCC(=O)O)CC(=O)O)Cc1c[nH]c2ccccc12)NC(=O)C[C@H](Cc1ccccc1)NC(=O)[C@@H]1CNCC[C@H]1N	·	·	·	–	–	·
C#CC(C)OC(=O)c1nnc2c3ccccc3n(COC)c2n1 (stereo not given)	·	·	·	–[11.4 µM]	–[11.4 µM]	–[11.5 µM]
O=C(COc1ccc(S(=O)(=O)NC2CCCCC2)cc1Cl)NCc1cccnc1	–	–	?	–	–	–
CCCCCc1cc(O)c2c(C)cc(=O)oc2c1	–	·	·	3.2µM	?	–
O=C(c1ccco1)N1CCC[C@@]2(CCN(C(c3ccccc3)c3ccccc3)C2)C1	–[11.4 µM]	·	·	15.8µM	?	–
Fc1ccc([C@H]2CCNCC2COc2ccc3c(c2)OCO3)cc1 (stereo not given in full)	·	·	·	·	·	–
CNC(=O)Cn1ncc2c(C)n(Cc3ccc(C)cc3)c(C)c2c1=O	·	·	·	–	–	·
CCCN=Cc1sc2ccc(OCC)cc2c1O	16µM	·	·	–	–	–
N=C1C(c2nc(-c3ccc(Cl)cc3)cs2)=C(O)CN1CCCN1CCOCC1	–	4.46	–	–	–	–
Cc1ccc(S(=O)(=O)N=Nc2c(O)[nH]c3cc(O)c(C(=O)O)cc23)cc1	–[11.4 µM]	·	·	–[11.4 µM]	–[11.4 µM]	–[11.5 µM]
N/C(CC/C(N)=N/O)=N\O	–[11.4 µM]	·	·	–[11.4 µM]	–[11.4 µM]	–[11.5 µM]
CCSC1=C(C#N)C2(CCCCC2)C(C#N)=C(N)N1	15.8µM	–	–	–	–	?
O=C1c2ccccc2C(=O)N1CCCc1nc(-c2ccccn2)no1	–	–	–	–	–	–
O=C(O)C[n+]1ccccc1	–[11.4 µM]	·	·	–[11.4 µM]	–[11.4 µM]	–[11.5 µM]
Cc1onc(-c2ccccc2)c1C(N)=O	–	–	–	–	–	–
Fc1ccc(C(c2nnnn2Cc2ccco2)N2CCN(C3CCCCC3)CC2)cc1 (stereo not given)	–	–	–	?	?	–
COc1ccc(-c2nnc(Nc3nc4c(OC)cccc4s3)o2)c(OC)c1	13µM	–	–	–	–	–
COc1ccc(OCC(=O)Nc2ccc3c(c2)nc(CCN2CCOCC2)n3C)cc1	25.1µM	–	–	–	–	–
SMILES	Luciferase inh	PK Bst	GBA mod	HEK293 cAMP ctrl	TSHR ag	ERK AVP block
O=C(Nc1cnc2ccccc2c1)c1ccco1	20µM	–	–	–	–	–
CCN(C(=O)CCc1nc(-c2ccccc2F)no1)c1cc(OC)ccc1OC	–	–	15	?	?	–
Fc1ccc([C@H]2CCNC[C@H]2COc2ccc3c(c2)OCO3)cc1	5µM	·	·	–	–	–
COC(=O)C/C=C\[C@@H](C)[C@@H](/C=N\OCC[C@@H]1C=C[C@H](OC(C)=O)[C@H](COC(C)=O)O1)OC	–[11.4 µM]	·	·	–[11.4 µM]	–[11.4 µM]	–[11.5 µM]
O=C1N=C(N2CCOCC2)S/C1=C1\C(=O)N(Cc2ccccc2)c2ccccc21	–	·	·	–	–	–
Cc1ccc(C2NC(=O)NC3=C2CCc2ccccc23)cc1 (stereo not given)	13µM	?	–	–	–	–
CC1CCN(C(=O)COC(=O)c2cc3ccccc3cc2O)CC1	–	–	–	0.2µM	?	?
O=C(c1csnn1)N1CCC2(CCCN(Cc3ccccc3)C2)CC1	–[11.4 µM]	·	·	–	–	–
Cc1cn2nc(N)c3ccccc3c2n1	–	8.8	–	–	–	–
O=C(/C=C\c1ccc(O)c(O)c1)OCCc1ccccc1	–	·	·	?	?	?
CCCNC(=O)OC[C@@H]1O[C@H](CCO/N=C(\C)CCC(=O)OC[C@@H]2O[C@H](C#Cc3ccccc3)C=C[C@@H]2Oc2ccc(C)cc2)C=C[C@@H]1Oc1ccc(OC)cc1	–[11.4 µM]	·	·	–[11.4 µM]	–[11.4 µM]	–[11.5 µM]
Cc1ccc(C(=O)Nc2ccc3c(c2)OCO3)o1	12.6µM	·	·	–	–	–
CCOC(=O)C1CCN(CC(=O)Nc2c(C(=O)OC)[nH]c3cccc(Cl)c23)CC1	–	–	·	–	–	–
N#CCSc1nc2c(c(C3CC=CCC3)c1C#N)CCC2 (stereo not given)	–	–	–	10µM	?	–
OC[C@@H]1O[C@@H](n2cnc3c(NCCc4ccccc4)ncnc32)[C@@H](O)[C@H]1O	–	·	·	?	?	·
Cc1cnc(NC(=O)c2ccc(-c3nc4ccccc4s3)o2)s1	–	–	–	–	–	20µM
CCc1cc(=O)oc2cc(C)cc(O)c12	–	·	·	–	–	25µM
COc1cc(C(=O)OC(C)C(=O)N2CCc3ccccc3C2)ccc1OCC(=O)N1CCOCC1 (stereo not given)	–	10.8	–	–	–	–
COC(=O)N1CCC[C@@]2(CCN(C(c3ccccc3)c3ccccc3)C2)C1	–[11.4 µM]	·	·	7.94µM	?	–
COC(=O)C/C=C/C(C)C(OCc1cccc(-c2ccccc2)c1)C1CCCCC1 (stereo not given)	·	·	·	–[11.4 µM]	–[11.4 µM]	–[11.5 µM]
CC(=O)OC[C@@H]1O[C@H](C/C=N\OC[C@@H](C)[C@H](OCc2ccccc2)C(C)C)C=C[C@@H]1OC(C)=O	–[11.4 µM]	·	·	?	?	–[11.5 µM]
COC(=O)c1c(NC(=O)c2ccoc2C)sc2c1CCC2	–	–	–	–	–	–
O=C(NCCCn1ccnc1)c1cn(-c2ccccc2)nc1-c1ccc(F)cc1	12.6µM	–	?	–	–	–
NC(=O)c1cc2ccc(O)cc2oc1=NCc1ccccc1	–	·	–	–	–	–
Nn1c(SCc2csc(-c3ccccc3)n2)nnc1-c1cccs1	–	–	–	25µM	?	–
SMILES	Luciferase inh	PK Bst	GBA mod	HEK293 cAMP ctrl	TSHR ag	ERK AVP block
Cc1nnc(NC(=O)c2ccc(S(=O)(=O)N(C)Cc3ccccc3)cc2)o1	–	–	14.2	–	–	–
CC(=O)N1CCCc2cc(S(=O)(=O)N(C)CCC#N)ccc21	–	–	–	–	–	–
OC[C@@H](O)CN1CCN(c2ccccc2)CC1	–	·	·	–	–	–
COc1ccc2[nH]cc(CCNc3ccnc(-c4ccc5c(c4)OCO5)n3)c2c1	–[2.29 µM]	·	·	?	?	31.6µM
C[C@H]1C2=C3C(C[C@H]4C(=O)N(c5ccccc5)C(=O)[C@H]4[C@H]3[C@@]3(Cc4ccccc4)C(=NCCc4c[nH]c5ccccc45)OC(=O)N3C2=O)[C@H]2C(=O)N(c3ccccc3)C(=O)[C@H]21 (stereo not given in full)	·	·	·	·	·	–
COc1ccccc1N1CCN(C(c2ccc(C)cc2)c2nnnn2C(C)C)CC1 (stereo not given)	–	–	–	16µM	?	–
COc1cc2c(C#N)c(N3CCN(c4ccccc4OC)CC3)nc(N)c2c(N)n1	–	·	–	–	–	25.1µM
CCOc1cc(C(=O)Nc2ccc(S(=O)(=O)Nc3cc(C)on3)cc2)cc(OCC)c1OCC	–	–	–	–	–	–

Screens deposited in PubChem BioAssay by National Center for Advancing Translational Sciences (NCATS).
